Test results published in PubChem BioAssay (Tox21).
Inconclusive results are not listed. Activity calls are given as the source filed them. Unless noted, the call rests on the fitted dose curve; in most records, active means well fitted curve in the direction sought with a large enough effect in the repeat runs; inconclusive means weak or mixed curves; inactive means no such curve, though single readings can be large; an effect the other way counts as inactive or inconclusive.

Tests used:
[1] = qHTS assay to identify small molecule agonists of the sonic hedgehog signaling (Shh) pathway - cell viability counter screen (AID 1259366); further: nearly all actives have a fitted effect of over 50% in size
Summary of the method: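 CellTiter-Fluor fluorescence read-out, 1 hr at 37C, added after 23hr compound exposure. Cells: 3T3 Gli1-Luc, an NIH/3T3 clone with stably integrated Gli1-Luc reporter, plated 4hr before compound.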

[2] = qHTS assay to identify small molecule antagonists of the sonic hedgehog signaling (Shh) pathway - cell viability counter screen (AID 1259367); further: nearly all actives have a fitted effect of over 55% in size
Summary of the method: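 CellTiter-Fluor signal in conditioned medium-stimulated 3T3 Gli1-Luc cells, 23 hr compound exposure, 37C.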

[3] = qHTS assay to identify small molecule agonists of the sonic hedgehog signaling (Shh) pathway (AID 1259368; calls by dose curve;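 further: NIH/3T3-derived 3T3Gli1-Luc cells carrying a stable Gli1-driven firefly luciferase reporter; series mostly up to about 92 µM; nearly all actives have a fitted effect of over 15% in size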)
Summary of the method: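 Hedgehog pathway agonism scored by increased firefly luciferase luminescence in 3T3Gli1-Luc cells treated 24 hr at 37 C; detection used a 30 min room-temperature reagent incubation.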

[4] = target: Estrogen receptor beta (Homo sapiens) (UniProt Q92731); test: qHTS assay to identify small molecule agonists of the estrogen receptor beta (ER-beta) signaling pathway (AID 1259377; active means well fitted activation curve with a large enough effect in the signal ratio in the repeat runs, not every such curve was filed as active; the % refers to the signal ratio)
Chain of Estrogen receptor beta (Homo sapiens) (Q92731 whole entry, looked up): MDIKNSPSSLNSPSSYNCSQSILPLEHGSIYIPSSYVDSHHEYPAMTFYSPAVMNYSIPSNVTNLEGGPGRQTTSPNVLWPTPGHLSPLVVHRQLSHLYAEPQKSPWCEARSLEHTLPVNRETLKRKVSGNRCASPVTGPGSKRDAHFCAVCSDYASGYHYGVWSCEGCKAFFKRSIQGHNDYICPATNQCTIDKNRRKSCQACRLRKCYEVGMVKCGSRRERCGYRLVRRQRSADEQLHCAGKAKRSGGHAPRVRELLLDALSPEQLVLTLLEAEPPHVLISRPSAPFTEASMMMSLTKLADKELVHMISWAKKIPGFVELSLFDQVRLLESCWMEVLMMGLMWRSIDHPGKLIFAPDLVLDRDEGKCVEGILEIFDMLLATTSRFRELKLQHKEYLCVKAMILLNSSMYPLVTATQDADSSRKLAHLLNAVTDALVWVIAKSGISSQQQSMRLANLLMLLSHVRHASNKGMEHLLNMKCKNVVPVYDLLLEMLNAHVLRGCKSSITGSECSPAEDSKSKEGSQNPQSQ
Summary of the method: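 Beta-lactamase reporter readout: fluorescence of LiveBLAzer B/G FRET substrate after 2 h at room temperature, following 16 h compound treatment of ER-beta-UAS-bla HEK293T cells at 37C in 2% charcoal-stripped FBS medium.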

[5] = target: Estrogen receptor beta (Homo sapiens) (UniProt Q92731); test: qHTS assay to identify small molecule antagonists of the estrogen receptor beta (ER-beta) signaling pathway (AID 1259378; active means well fitted inhibition curve with a large enough effect in the signal ratio in the repeat runs, not every such curve was filed as active; the % refers to the signal ratio)
Summary of the method: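 Antagonist mode: compounds added to beta-lactamase reporter HEK293T ER-beta-UAS cells stimulated with E2 (1nM final), 16 hr at 37C. LiveBLAzer B/G FRET substrate, 2 hours room temperature, fluorescence read-out.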

[6] = qHTS assay to identify small molecule agonists of the androgen receptor (AR) signaling pathway in the presence of an antagonist - cell viability counter screen (AID 1259379);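 further: MDA-kb2 human breast cancer cells carrying an MMTV luciferase reporter; series mostly up to about 92 µM; nearly all actives have a fitted effect of over 25% in size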
Summary of the method: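 MDA-kb2 viability measured by CellTiter-Fluor fluorescence in the same wells as the luciferase signal; nilutamide 3.0uM final; 15-point compound titration; 16 hr at 37C.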

[7] = qHTS assay to identify small molecule agonists of the estrogen receptor beta (ER-beta) signaling pathway - cell viability counter screen (AID 1259380); further: nearly all actives have a fitted effect of over 30% in size
Summary of the method: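 Measured: luminescence from CellTiter-Glo after 30 min at room temperature, added to wells already read for the LiveBLAzer FRET reporter (2 hr substrate); ER-beta-UAS-bla HEK293T cells had 16 hr compound treatment at 37C, 5% CO2.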

[8] = target: Androgen receptor (Homo sapiens) (UniProt P10275); test: qHTS assay to identify small molecule agonists of the androgen receptor (AR) signaling pathway in the presence of an antagonist (AID 1259381; calls by dose curve; further: nearly all actives have a fitted effect of over 15% in size)
Chain of Androgen receptor (Homo sapiens) (P10275 whole entry, looked up): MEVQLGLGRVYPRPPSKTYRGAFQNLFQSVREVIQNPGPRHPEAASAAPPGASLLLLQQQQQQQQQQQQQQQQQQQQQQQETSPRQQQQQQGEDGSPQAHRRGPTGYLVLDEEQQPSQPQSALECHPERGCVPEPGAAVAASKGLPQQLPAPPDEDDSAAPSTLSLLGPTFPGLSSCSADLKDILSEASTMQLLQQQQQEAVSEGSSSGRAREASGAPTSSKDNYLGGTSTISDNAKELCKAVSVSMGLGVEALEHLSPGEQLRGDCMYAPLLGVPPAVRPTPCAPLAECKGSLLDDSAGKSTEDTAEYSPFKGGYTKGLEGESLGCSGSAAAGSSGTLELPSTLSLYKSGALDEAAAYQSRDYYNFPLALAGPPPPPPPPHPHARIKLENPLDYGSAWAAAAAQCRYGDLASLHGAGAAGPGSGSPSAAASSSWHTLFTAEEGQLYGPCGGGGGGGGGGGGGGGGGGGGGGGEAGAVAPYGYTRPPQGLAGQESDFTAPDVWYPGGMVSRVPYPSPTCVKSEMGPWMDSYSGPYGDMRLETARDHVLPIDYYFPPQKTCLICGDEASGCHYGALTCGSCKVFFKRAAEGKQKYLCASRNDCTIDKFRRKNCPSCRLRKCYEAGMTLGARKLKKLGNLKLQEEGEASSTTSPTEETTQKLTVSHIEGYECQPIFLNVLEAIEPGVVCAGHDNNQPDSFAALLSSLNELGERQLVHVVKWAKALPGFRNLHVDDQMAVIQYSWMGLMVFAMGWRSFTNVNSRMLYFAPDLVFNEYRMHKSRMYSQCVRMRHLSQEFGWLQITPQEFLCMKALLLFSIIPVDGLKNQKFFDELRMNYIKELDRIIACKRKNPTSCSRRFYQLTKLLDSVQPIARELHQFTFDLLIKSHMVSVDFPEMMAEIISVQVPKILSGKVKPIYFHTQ
Summary of the method: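 Luminescent ONE-Glo read, 30min at room temperature, follows 16hr compound exposure (15 concentrations) of MDA-kb2 cells at 37C, 0% CO2, with nilutamide added at 3.0uM final.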

[9] = qHTS assay to identify small molecule antagonists of the estrogen receptor beta (ER-beta) signaling pathway - cell viability counter screen (AID 1259382);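 further: HEK293T cells carrying ER-beta-UAS-bla reporter stimulated with estradiol; series mostly up to about 92 µM; nearly all actives have a fitted effect of over 55% in size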
Summary of the method: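 Readout: luminescence, CellTiter-Glo, same wells as bla assay. System: ER-beta-UAS-bla GripTite HEK293T, 2% charcoal-stripped FBS. Exposure: compounds plus 1nM 17-beta-estradiol, 16 hr, 37C.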
On the % scale 0 is the no-effect control and ±100 the full control effect.

C[C@@H](CN1CC(=O)NC(=O)C1)N1CC(=O)NC(=O)C1
inactive: outcome [1] | outcome [2] | outcome [3] | Potency [4] | outcome [5] | outcome [6] | Potency [7] | outcome [8] | outcome [9]

Cc1ccc2cccnc2c1
inactive: outcome [1] | outcome [2] | outcome [3] | Potency [4] | outcome [5] | outcome [6] | Potency [7] | outcome [8] | outcome [9]

CCCCOCCCC
inactive: outcome [1] | outcome [2] | outcome [3] | outcome [6] | Potency [7] | outcome [9]

O=Cc1ccccc1S(=O)(=O)O
inactive: outcome [1] | outcome [2] | outcome [3] | Potency [4] | outcome [5] | outcome [6] | Potency [7] | outcome [9]

C=CC(=O)CC
inactive: outcome [1] | outcome [2] | outcome [3] | Potency [4] | outcome [5] | outcome [6] | Potency [7] | outcome [9]

Cc1ccc2ccccc2n1
inactive: outcome [1] | outcome [2] | outcome [3] | Potency [4] | outcome [5] | outcome [6] | Potency [7] | outcome [9]

CCCCCCCCCCCCCC(=O)OCC
inactive: outcome [1] | outcome [2] | outcome [3] | outcome [6] | outcome [9]

COC(=O)c1ccccc1Cl
inactive: outcome [1] | outcome [2] | outcome [3] | Potency [4] | outcome [5] | outcome [6] | Potency [7] | outcome [9]

CCNC(=O)C(C)OC(=O)Nc1ccccc1 (configuration not stated)
inactive: outcome [1] | outcome [2] | outcome [3] | Potency [4] | outcome [5] | outcome [6] | Potency [7] | outcome [9]

c1cc2ccc3ccc4ccc5cccc6c(c1)c2c3c4c56
inactive: viability change, negative = cytotoxic [1] 2.39% [at 3.27 µM] | viability change, negative = cytotoxic [2] -2.17% [at 3.27 µM] | activity change [3] 0.83% [at 3.27 µM] | activity, negative = inhibition [5] 4.07% [at 3.27 µM] | activity change, negative = cytotoxicity [6] 2.9% [at 3.27 µM] | activity change, negative = cytotoxicity [7] 0.89% [at 3.32 µM] | activity change, negative = cytotoxicity [9] -0.247% [at 3.27 µM]

COC(=O)c1cc(Cl)c(NC(C)=O)cc1OC
inactive: outcome [1] | outcome [2] | outcome [3] | Potency [4] | outcome [5] | Potency [7] | outcome [8] | outcome [9]

COC(=O)/C=C(\C)CCC=C(C)C
inactive: outcome [1] | outcome [2] | outcome [3] | Potency [4] | outcome [5] | Potency [7] | outcome [9]

CNC(=O)c1c(I)c(NC(C)=O)c(I)c(C(=O)O)c1I
inactive: outcome [1] | outcome [2] | outcome [3] | Potency [4] | outcome [5] | outcome [6] | Potency [7] | outcome [9]

C=C(C)C(=O)OCCCC
inactive: outcome [1] | outcome [2] | outcome [3] | Potency [4] | outcome [5] | outcome [6] | Potency [7] | outcome [8] | outcome [9]

C[C@]12C=CC(=O)C=C1[C@@H](F)C[C@@H]1[C@@H]2[C@@H](O)C[C@@]2(C)[C@H]1CC[C@]2(O)C(=O)CO
inactive: outcome [1] | outcome [2] | outcome [3] | outcome [6] | Potency [7] | outcome [9]

Cc1ccc(OC(=O)CC(C)C)cc1
inactive: outcome [1] | outcome [2] | outcome [3] | outcome [6] | Potency [7] | outcome [9]

CCO/C=C1\N=C(c2ccccc2)OC1=O
inactive: outcome [1] | outcome [2] | outcome [3] | Potency [4] | outcome [5] | Potency [7] | outcome [9]

CCCCCCCCCCCCCCCC/C=C/C1CC(=O)OC1=O (configuration not stated)
inactive: outcome [1] | outcome [2] | outcome [3] | Potency [4] | outcome [5] | Potency [7] | outcome [9]

CCN(CC)CC
inactive: outcome [1] | outcome [2] | outcome [3] | outcome [6] | Potency [7] | outcome [9]

CCC(C)(C)C
inactive: outcome [1] | outcome [2] | outcome [3] | Potency [4] | outcome [5] | Potency [7] | outcome [9]

CC(C)(C)C(=O)NCCCC(=O)O
inactive: outcome [1] | outcome [2] | outcome [3] | outcome [6] | Potency [7]

COCc1nnc(-c2ccc[n+]([O-])c2)n1-c1c(Cl)c(Cl)cc2[nH]c(=O)c(=O)[nH]c12
inactive: outcome [1] | outcome [2] | outcome [3] | outcome [5] | outcome [6] | Potency [7] | outcome [8] | outcome [9]

CCOc1ccccc1OCCN[C@H](C)Cc1ccc(OC)c(S(N)(=O)=O)c1
inactive: outcome [1] | outcome [2] | outcome [3] | Potency [4] | outcome [5] | outcome [6] | Potency [7] | outcome [9]

Cc1nc2ccc(Cl)cc2[nH]1
inactive: outcome [1] | outcome [2] | outcome [3] | Potency [4] | outcome [5] | outcome [6] | Potency [7] | outcome [9]

CCCCCCCCCCCCCCCCN(C)C
inactive: viability change, negative = cytotoxic [1] 4.7% [at 8.39 µM] | viability change, negative = cytotoxic [2] 2.16% [at 8.39 µM] | activity change [3] -0.702% [at 8.39 µM] | activation [4] -2.39% [at 8.39 µM] | activity, negative = inhibition [5] 3.25% [at 8.39 µM] | activity change, negative = cytotoxicity [6] 0.395% [at 8.39 µM] | activity change, negative = cytotoxicity [7] 3.62% [at 8.39 µM] | activation [8] -0.033% [at 8.39 µM] | activity change, negative = cytotoxicity [9] 6.11% [at 8.39 µM]

CC(=O)/C=C/C=C1/C2CCC(C2)C1(C)C (configuration not stated)
inactive: outcome [1] | outcome [2] | outcome [3] | outcome [6] | Potency [7] | outcome [8] | outcome [9]
